# Unmarked numbers belong to inactive results. Results filed as inconclusive are left out. A call without a number means that no potency is given here. Active and inactive are the calls of the source. Unless noted, calls follow the shape of the dose curve; as a rule, active = well fitted curve in the direction sought with a large enough effect in the repeat runs; inconclusive = weak or mixed curves; inactive = no such curve, though single readings can be large; an effect the other way counts as inactive or inconclusive.
# Columns and labels:
# [1] = qHTS assay for small molecule agonists of the p53 signaling pathway (AID 651631; calls by dose curve; also: nearly all actives have a fitted effect of over 15% in size)
# In short: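 HCT-116 cells carrying a beta-lactamase reporter under p53 response elements were dosed with compound for 16 h at 37 °C. LiveBLAzer B/G FRET substrate was then added for 2 h at room temperature, and fluorescence intensity was read to detect pathway agonism.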
# [2] = qHTS assay for small molecules that induce genotoxicity in human embryonic kidney cells expressing luciferase-tagged ATAD5 (AID 651632); also: nearly all actives have a fitted effect of over 15% in size
# In short: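 Test compounds were delivered by pin tool onto HEK293T reporter cells (2,000/well) expressing ATAD5 fused to luciferase. After 16 hr at 37C, 5% CO2, Amplite was added for 30 min at room temperature and luminescence was measured.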
# [3] = qHTS assay for small molecule agonists of the p53 signaling pathway - cell viability (AID 651633; calls by dose curve;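 also: p53RE-bla HCT reporter cells with a stable beta-lactamase p53 reporter; series mostly up to about 83 µM; nearly all actives have a fitted effect of over 30% in size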)
# In short: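 Viability counter-read: CellTiter-Glo luminescence (30 min, room temperature) in the same p53RE-bla plates. These plates had been exposed to compounds for 16 h at 37 C.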
# [4] = qHTS assay for small molecules that induce genotoxicity in human embryonic kidney cells expressing luciferase-tagged ATAD5 - cell viability (AID 651634; calls by dose curve; also: nearly all actives have a fitted effect of over 25% in size)
# In short: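 Quantitative high-throughput format. HEK293T cells expressing ATAD5 fused to luciferase were plated at 2,000 cells/well and treated 15.5 hr with compound versus DMSO. Viability was determined by fluorescent live-cell protease substrate, 30 min at 37C.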
# [5] = qHTS assay for small molecule disruptors of the mitochondrial membrane potential - cell viability (AID 720634; calls by dose curve;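 also: human HepG2 liver cancer cells; series mostly up to about 83 µM; nearly all actives have a fitted effect of over 20% in size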)
# In short: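 Same-well counter-screen: following the MMP dye addition, CellTiter-Glo was added to 1 hr compound-treated HepG2 cells and luminescence read after 30 min at room temperature.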
# [6] = qHTS assay to test for compound auto fluorescence at 590 nm (red) in HepG2 cells (AID 720674)
# In short: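 We screened compounds on adherent HepG2 cells, incubating them for an hour at 37 C in 5% CO2 before reading emission at 590 nm under 540 nm excitation; values reflect equivalence to Rose Bengal sodium fluorescence.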
# [7] = qHTS assay to test for compound auto fluorescence at 535 nm (green) in HepG2 cells (AID 720675)
# [8] = qHTS assay to test for compound auto fluorescence at 460 nm (blue) in HEK293 cells (AID 720678)
# In short: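 HEK293 cells (2,000/well, medium with 10% dialyzed FBS) attached 4-5 hr, then exposed to compound overnight at 37C, 5% CO2. Blue fluorescence read at 405/460 nm, with triamterene as reference fluorophore.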
# [9] = qHTS assay to test for compound auto fluorescence at 590 nm (red) in HEK293 cells (AID 720679)
# In short: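 HEK293 cells (2,000/well, 10% dialyzed FBS) attached 4-5 hr, then dosed with compound or DMSO and incubated overnight at 37C, 5% CO2. Red fluorescence read at 540/590 nm, Rose Bengal sodium as reference fluorophore.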
# [10] = qHTS assay for small molecule disruptors of the mitochondrial membrane potential (AID 720635); also: potency is read from the fitted curve at half-maximal effect
# In short: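 Mitochondrial membrane potential tracked with Mito-MPS dye, red aggregates (ex 540/em 590 nm) against green monomers (ex 490/em 535 nm). Compound treatment 1 hr at 37C, dye 30 min in HepG2.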
Compound,outcome [1],Potency [2],outcome [3],Potency [4],outcome [5],outcome [6],outcome [7],outcome [8],outcome [9],Potency [10]
CCC(C=O)CC,inactive,inactive,inactive,inactive,inactive,inactive,inactive,inactive,inactive,
CCCCCCCCOS(=O)(=O)O,inactive,inactive,inactive,inactive,inactive,inactive,inactive,inactive,inactive,inactive
COCCOCCOCCOCCO,inactive,inactive,inactive,inactive,inactive,inactive,inactive,inactive,inactive,
CCCCCCCCCCCCCC,inactive,inactive,inactive,inactive,inactive,,inactive,inactive,inactive,inactive
C=C(C)C(=O)OCCNC(C)(C)C,inactive,inactive,inactive,inactive,inactive,,inactive,inactive,inactive,inactive
Oc1cn2c(n1)Nc1ccc(Cl)c(Cl)c1C2,inactive,inactive,inactive,inactive,inactive,inactive,inactive,inactive,inactive,inactive
CC1(CO)CN(c2ccccc2)NC1=O (configuration not stated),inactive,inactive,inactive,inactive,inactive,inactive,inactive,inactive,inactive,
O=C(O)Cc1cn(-c2ccccc2)nc1-c1ccc(Cl)cc1,inactive,inactive,inactive,inactive,inactive,inactive,inactive,inactive,inactive,inactive
Cc1ccccc1OCC(O)CO (configuration not stated),inactive,inactive,inactive,inactive,inactive,inactive,inactive,,inactive,inactive
CC(=O)NCc1c(I)c(NC(C)=O)c(I)c(C(=O)O)c1I,inactive,inactive,inactive,inactive,inactive,inactive,inactive,inactive,inactive,inactive
C=C(C)C(=O)OCCN(CC)CC,inactive,inactive,inactive,inactive,inactive,inactive,inactive,inactive,inactive,inactive
CC(COC(C)(C)C)OCCCO (configuration not stated),inactive,inactive,inactive,inactive,inactive,inactive,inactive,,inactive,inactive
CC(C)(C)c1n[nH]c(=S)n(N)c1=O,inactive,inactive,inactive,inactive,inactive,,inactive,,inactive,inactive
O=C(OCC1(COC(=O)c2cccnc2)CCCC(COC(=O)c2cccnc2)(COC(=O)c2cccnc2)C1O)c1cccnc1,inactive,inactive,inactive,inactive,inactive,,inactive,inactive,inactive,inactive
CCOc1cc(NC(C)=O)ccc1C(=O)OC,inactive,inactive,inactive,inactive,inactive,inactive,inactive,inactive,inactive,inactive
CCCC/C=C\CCCCCCCCCC=O,inactive,inactive,inactive,inactive,inactive,inactive,inactive,inactive,inactive,inactive
CC(C(=O)O)c1ccc2c(c1)CC(=O)c1ccccc1S2 (configuration not stated),inactive,inactive,inactive,inactive,inactive,inactive,inactive,inactive,inactive,inactive
CCCCNC1CC(C)(C)NC(C)(C)C1,inactive,inactive,inactive,inactive,inactive,inactive,inactive,inactive,inactive,
CC(C)CC(=O)O,inactive,inactive,inactive,inactive,inactive,inactive,inactive,inactive,inactive,inactive
CC(=O)OC(C)OC(=O)C(C)c1ccc(-c2ccccc2)c(F)c1 (configuration not stated),inactive,inactive,inactive,inactive,inactive,inactive,inactive,inactive,inactive,
Cc1cc(NC(=O)C2=C(O)c3ccccc3S(=O)(=O)N2C)no1,inactive,inactive,inactive,inactive,inactive,inactive,inactive,inactive,inactive,2.66 µM (active)
Cc1cccc2nccnc12,inactive,inactive,inactive,inactive,inactive,inactive,inactive,inactive,inactive,
CCOC(=O)c1ncn2c1CN(C)C(=O)c1cc(F)ccc1-2,inactive,inactive,inactive,inactive,inactive,inactive,inactive,inactive,inactive,inactive

# — PubChem BioAssay (Tox21)
